Source: PubChem BioAssay (NCI)
The panel holds about 79,000 compounds, 15% with a hit somewhere; the sample as a whole holds those more often. Active and inactive are the calls of the source. Cut-off read from the data, not from the text of the source: active = growth inhibition above about 70%; inactive = the rest.

Assays:
[1] = NCI Yeast Anticancer Drug Screen. Data for the rad52 strain (AID 147);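 note: 0% = growth of vehicle-treated control cultures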; details: S. cerevisiae rad52 mutant growth inhibition, active compounds read high
Summary of the method: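 The repair-mutant yeast strain was incubated with compounds, then growth was read and inhibition derived relative to vehicle.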

[2] = NCI Yeast Anticancer Drug Screen. Data for the wt1 strain (AID 149);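 note: 0% = growth of vehicle-treated wt1 cultures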; details: S. cerevisiae wt1 strain (SPY 50644) growth inhibition, active compounds read high
Summary of the method: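 Vehicle-normalised growth inhibition; strain wt1; compound exposure.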

[3] = NCI Yeast Anticancer Drug Screen. Data for the rad50EPP+ strain (AID 151);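 note: 0% = growth of vehicle-treated control cultures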; details: S. cerevisiae rad50 mutant strain, active compounds read high
Summary of the method: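 Vehicle-normalised growth inhibition; rad50EPP+ yeast strain, altered in DNA damage repair, compound-treated.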

[4] = NCI Yeast Anticancer Drug Screen. Data for the mgt1 strain (AID 153); details: S. cerevisiae mgt1 mutant growth inhibition, active compounds read high
Summary of the method: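 Vehicle-normalized growth inhibition is determined in mgt1 yeast, a strain selected for a defined alteration in DNA repair or cell cycle control.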

[5] = NCI Yeast Anticancer Drug Screen. Data for the rad50 strain (AID 155);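 note: 0% = growth of vehicle-only cultures of the same strain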; details: S. cerevisiae rad50 strain growth inhibition, active compounds read high
Summary of the method: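 A DNA repair-deficient yeast mutant serves as the test organism; compound-induced growth inhibition is calculated against vehicle-treated cells.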

[6] = NCI Yeast Anticancer Drug Screen. Data for the mec2-1 strain (AID 157); details: S. cerevisiae mec2-1 strain, active compounds read high
Summary of the method: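 Mutant yeast (mec2-1) grown with compound; growth inhibition relative to vehicle control reported.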

[7] = NCI Yeast Anticancer Drug Screen. Data for the rad14 strain (AID 159);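 note: 0% = growth of vehicle-treated control cultures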; details: S. cerevisiae rad14 strain growth inhibition, active compounds read high
Summary of the method: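 Vehicle-treated cultures served as the baseline for growth inhibition of a DNA repair-mutant yeast strain exposed to each compound.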

[8] = NCI Yeast Anticancer Drug Screen. Data for the sgs1 mgt1 strain (AID 161);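 note: 0% = growth of cultures given vehicle only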; details: S. cerevisiae sgs1 mgt1 strain, active compounds read high
Summary of the method: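 Growth of a repair-deficient yeast mutant was monitored after compound treatment and expressed as inhibition relative to vehicle-treated cultures.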

[9] = NCI Yeast Anticancer Drug Screen. Data for the CLN2oe strain (AID 163);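 note: 0% = growth of vehicle-only control cultures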; details: S. cerevisiae CLN2oe strain, active compounds read high
Summary of the method: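 Compounds are applied to yeast harbouring a defined cell-cycle control change; reduced growth compared with vehicle-treated controls gives the value.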

[10] = NCI Yeast Anticancer Drug Screen. Data for the cln2 rad14 strain (AID 165);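 note: 0% = growth equal to vehicle treated cultures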; details: S. cerevisiae cln2 rad14 strain, active compounds read high
Summary of the method: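 Readout is yeast growth inhibition versus vehicle-treated controls, using a strain with cln2 and rad14 alterations exposed to compound.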

[11] = NCI Yeast Anticancer Drug Screen. Data for the bub3 strain (AID 167); details: S. cerevisiae bub3 mutant strain, active compounds read high
Summary of the method: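 Inhibition values come from growth of compound-treated mutant yeast normalised to vehicle-treated controls.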

[12] = NCI Yeast Anticancer Drug Screen. Data for the wt2 strain (AID 169);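 note: 0% = growth of vehicle-treated yeast cultures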; details: S. cerevisiae wt2 strain growth inhibition, active compounds read high
Summary of the method: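 Against vehicle-treated controls, the growth of yeast exposed to each compound was compared, and the inhibition was recorded.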

[13] = NCI Yeast Anticancer Drug Screen. Data for the mlh1 strain (AID 171);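 note: 0% = growth of vehicle-treated control cultures of the same strain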; details: S. cerevisiae mlh1 strain growth inhibition, active compounds read high
Summary of the method: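 Measured: yeast growth. Reference: vehicle-treated controls. Organism: strain with a defined alteration affecting DNA damage repair or cell cycle control, treated with compound.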

[14] = NCI Yeast Anticancer Drug Screen. Data for the sgs1 strain (AID 173);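 note: 0% = growth of vehicle-only control cultures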; details: S. cerevisiae sgs1 mutant, active compounds read high
Summary of the method: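 Each compound was added to cultures of the altered yeast strain. Growth was recorded, and inhibition was derived by comparison with vehicle controls.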

[15] = NCI Yeast Anticancer Drug Screen. Data for the mlh1 rad18 strain (AID 175); details: S. cerevisiae mlh1 rad18 strain growth inhibition, active compounds read high
Summary of the method: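 Genetically defined yeast (DNA repair-deficient) exposed to compounds; growth inhibition determined relative to vehicle.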

[16] = NCI Yeast Anticancer Drug Screen. Data for the rad18 strain (AID 177); details: S. cerevisiae rad18 mutant growth inhibition, active compounds read high
Summary of the method: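 Vehicle-treated cultures served as the baseline for scoring compound-induced growth inhibition in DNA-repair-mutant yeast.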

[17] = at 5.0 µM (retest, dose inferred, filed as 0.5)
[18] = at 50.0 µM (retest, dose inferred, filed as 5.0)

Measured: growth inhibition

CC1(C2CC2)C(C#N)(C#N)C1(C#N)C#N
active: [1]; at 100.0 µM 78% | [5]; [18] 91% | [5]; at 100.0 µM 91% | [6]; at 100.0 µM 84% | [8]; [18] 70% | [11]; [18] 81% | [11]; at 100.0 µM 84% | [13]; at 100.0 µM 84% | [14]; at 100.0 µM 94% | [15]; [18] 89% | [15]; at 50.0 µM 70.9% | [16]; at 100.0 µM 87%
inactive: [1]; at 1.2 µM 2% | [1]; at 3.7 µM 10% | [1]; at 11.0 µM 22% | [1]; at 33.0 µM 45% | [2]; at 1.2 µM -2% | [2]; at 3.7 µM -2% | [2]; at 11.0 µM 5% | [2]; at 33.0 µM 19% | [2]; at 100.0 µM 48% | [3]; at 1.2 µM -1% | [3]; at 3.7 µM 2% | [3]; at 11.0 µM 1% | [3]; at 33.0 µM 9% | [3]; at 100.0 µM 9% | [4]; at 1.2 µM -1% | [4]; at 3.7 µM -2% | [4]; at 11.0 µM 1% | [4]; at 33.0 µM 16% | [4]; at 100.0 µM 63% | [5]; at 1.2 µM -1% | [5]; at 3.7 µM 3% | [5]; [17] -106% | [5]; at 11.0 µM 25% | [5]; at 33.0 µM 66% | [5]; at 50.0 µM 38.1% | [6]; at 1.2 µM 4% | [6]; at 3.7 µM 2% | [6]; [17] -39% | [6]; at 11.0 µM 33% | [6]; at 33.0 µM 36% | [6]; [18] 57% | [6]; at 50.0 µM 41.9% | [7]; at 1.2 µM 4% | [7]; at 3.7 µM 7% | [7]; at 11.0 µM 16% | [7]; at 33.0 µM 29% | [7]; at 100.0 µM 66% | [8]; [17] -48% | [8]; at 50.0 µM 51% | [9]; at 1.2 µM -2% | [9]; at 3.7 µM 8% | [9]; at 11.0 µM 16% | [9]; at 33.0 µM 21% | [9]; at 100.0 µM 53% | [10]; [17] -50% | [10]; [18] 7% | [10]; at 50.0 µM 16.3% | [11]; at 1.2 µM -7% | [11]; at 3.7 µM -2% | [11]; [17] -57% | [11]; at 11.0 µM 19% | [11]; at 33.0 µM 49% | [11]; at 50.0 µM 39.8% | [12]; at 1.2 µM -1% | [12]; at 3.7 µM -2% | [12]; at 11.0 µM -1% | [12]; at 33.0 µM 15% | [12]; at 100.0 µM 69% | [13]; at 1.2 µM 4% | [13]; at 3.7 µM -9% | [13]; at 11.0 µM 9% | [13]; at 33.0 µM 31% | [14]; at 1.2 µM -1% | [14]; at 3.7 µM 6% | [14]; at 11.0 µM 23% | [14]; at 33.0 µM 60% | [15]; [17] -96% | [16]; at 1.2 µM 4% | [16]; at 3.7 µM 9% | [16]; at 11.0 µM 22% | [16]; at 33.0 µM 53%

c1ccc(-c2cc(C3CO3)c3ccccc3n2)cc1 (stereo unspecified)
active: [1]; at 33.0 µM 70% | [1]; at 100.0 µM 98% | [2]; at 100.0 µM 96% | [4]; at 100.0 µM 99% | [5]; at 50.0 µM 90.7% | [5]; at 100.0 µM 98% | [6]; at 50.0 µM 74.5% | [6]; at 100.0 µM 98% | [7]; at 100.0 µM 97% | [8]; [18] 80% | [8]; at 50.0 µM 95.5% | [9]; at 100.0 µM 97% | [11]; at 50.0 µM 93.2% | [11]; at 100.0 µM 99% | [12]; at 33.0 µM 77% | [12]; at 100.0 µM 99% | [14]; at 33.0 µM 80% | [14]; at 100.0 µM 98% | [15]; at 50.0 µM 95.8%
inactive: [1]; at 1.2 µM -1% | [1]; at 3.7 µM 5% | [1]; at 11.0 µM 19% | [2]; at 1.2 µM -1% | [2]; at 3.7 µM -3% | [2]; at 11.0 µM -5% | [2]; at 33.0 µM 2% | [3]; at 1.2 µM 2% | [3]; at 3.7 µM 6% | [3]; at 11.0 µM 24% | [3]; at 33.0 µM 46% | [3]; at 100.0 µM 68% | [4]; at 1.2 µM -2% | [4]; at 3.7 µM -4% | [4]; at 11.0 µM 1% | [4]; at 33.0 µM 69% | [5]; at 1.2 µM -4% | [5]; at 3.7 µM 1% | [5]; [17] -14% | [5]; at 11.0 µM -4% | [5]; at 33.0 µM 36% | [5]; [18] 15% | [6]; at 1.2 µM -3% | [6]; at 3.7 µM -1% | [6]; [17] -28% | [6]; at 11.0 µM -4% | [6]; at 33.0 µM 7% | [6]; [18] 35% | [7]; at 1.2 µM -4% | [7]; at 3.7 µM -4% | [7]; at 11.0 µM 1% | [7]; at 33.0 µM 25% | [8]; [17] -1% | [9]; at 1.2 µM -7% | [9]; at 3.7 µM -11% | [9]; at 11.0 µM -11% | [9]; at 33.0 µM 4% | [10]; [17] -29% | [10]; [18] 28% | [10]; at 50.0 µM 66.5% | [11]; at 1.2 µM 2% | [11]; at 3.7 µM -1% | [11]; [17] 8% | [11]; at 11.0 µM 10% | [11]; at 33.0 µM 41% | [11]; [18] 31% | [12]; at 1.2 µM -1% | [12]; at 3.7 µM 1% | [12]; at 11.0 µM 12% | [14]; at 1.2 µM 0% | [14]; at 3.7 µM 1% | [14]; at 11.0 µM 19% | [15]; [17] -17% | [15]; [18] 69%
